High-throughput results deposited in PubChem by National Center for Advancing Translational Sciences (NCATS).
SARS PLP yeast – qHTS of Yeast-based Assay for SARS-CoV PLP; S. cerevisiae expressing SARS-CoV PLpro, growth rescue; Potency, µM (doses to about 32.9 µM), inactives show top-dose activity, positive = growth rescue, actives largely listed as activators; 0.19% of 330,000 active; AID 485353, 2010; calls by dose curve; note: potency is the fitted concentration of half-maximal effect; 0% is about no effect; nearly all actives have a fitted effect of over 55% in size
Shiga toxin inh – A qHTS for Small Molecule Inhibitors of Shiga Toxin; 9.2% of 290,000 active; inhibition, % at 38.7 µM; AID 2315, 2010; Vero cells, Shiga toxin protein synthesis inhibition reporter; in the data active = inhibition mostly above about 28%, no sharp cut-off; inactive = mostly below about 43%; note: 0% is about no effect
Cycloheximide cs – Cycloheximide Counterscreen for Small Molecule Inhibitors of Shiga Toxin; cell reporter, cycloheximide protein synthesis inhibition counterscreen; max response, %; 12% of 300,000 active; AID 2314, 2010; in the data active = max response mostly above about 13%, no sharp cut-off; inactive = mostly below about 14%; note: read at 38.3 µM for the half of the compounds with a filed dose; 0% is about no effect
Pf growth 48h – Primary qHTS for delayed death inhibitors of the malarial parasite plastid, 48 hour incubation. P. falciparum luciferase growth in erythrocytes, 48 h. Potency, µM (top dose mostly 28.7 µM), inactives show top-dose activity change, negative = inhibition, actives largely listed as inhibitors. 5.9% of 310,000 active; note: potency is the fitted concentration of half-maximal effect; % is set by controls: 0 for no effect and ±100 for the full control effect
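Here the parasites carry a stable luciferase gene and grow inside erythrocytes in Albumax-based RPMI medium with compound for one erythrocytic cycle. Activity is scored as loss of luminescent signal.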
AMA1-RON2 inh – qHTS for Inhibitors of AMA1-RON; Towards Development of Antimalarial Drug Lead: Primary Screen; Plasmodium falciparum AMA1 (3D7) - RON2 peptide interaction; AlphaScreen AMA1-biotinylated RON2 peptide binding; Potency, µM (series often up to 58.2 µM), without a hit: at the highest dose activity change, negative = inhibition, usual class: inhibitors; 0.2% of 360,000 active; AID 720542, 2013;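 note: potency is the fitted concentration of half-maximal effect; 0% = vehicle wells and -100% = peptide control; nearly all actives have a fitted effect of over 45% in size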
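AMA1 (3D7) with his tag at 25 nM final met compounds first, then biotinylated RON2 peptide at 25 nM; detection used donor plus acceptor beads, 10 µg/mL apiece, read by AlphaScreen after 30 min at room temperature.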
Pf growth 96h – Primary qHTS for delayed death inhibitors of the malarial parasite plastid, 96 hour incubation | P. falciparum luciferase reporter growth, 96 h | Potency, µM (highest dose often 28.7 µM), for inactives: at the top dose activity change, negative = inhibition, actives largely listed as inhibitors | 6.9% of 320,000 active | AID 504834, 2011; note: potency is the fitted concentration of half-maximal effect; % is set by controls: 0 for no effect and ±100 for the full control effect
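Erythrocytes infected with luciferase-expressing P. falciparum were dispensed at 2% hematocrit and 0.05% parasitemia (final), then incubated with compounds 96 hours at 37 C in 5% CO2. Luminescence after detection reagent addition reported growth.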
* marks the source's active call; other numbers are inactive results; i = inactive; ? = inconclusive; . = no result shown; [ ] = remark or other dose. Compounds with a hit are over-represented: about 19% of the library has one in this group of screens. Unless noted, calls come from the whole dose curve; as a rule, active = well fitted curve in the direction sought with a large enough effect; inconclusive = small, poorly fitted or top-dose-only effect, or another doubt; inactive = no such curve, though single readings can be large; an effect the other way counts as inactive or inconclusive.

SMILES	SARS PLP yeast	Shiga toxin inh	Cycloheximide cs	Pf growth 48h	AMA1-RON2 inh	Pf growth 96h
COc1ccc(C(C)=O)cc1CSc1ccc(S(=O)(=O)N2CCOCC2)cn1	-5%	.	.	?	-8%	?
COC(=O)CN1C(=S)N(c2ccc(OC)cc2)C(=O)/C1=C/c1ccc(OC)cc1	-1%	-14	6	12µM*	?	-1%
COc1cccc(CNC(=O)CSc2nnc3c(n2)[nH]c2ccc(C)cc23)c1	0%	-10	-2	14%	-13%	-3%
CCOc1ccccc1CNC(=O)CCCn1ccc2cc(S(=O)(=O)N3CCCC3)ccc21	0%	-3	0	?	7%	?
CC(C)C(=O)Nc1ccc2nn(-c3ccccc3)nc2c1	-2%	103*	39*	60%	0%	51%[5.75 µM]
COc1cccc(NC(=O)CNC(=O)c2cccs2)c1	1%	61*	26*	58%	-11%	.
CCc1cccc(CC)c1NC(=O)CN1CCc2cc(OC)c(OC)cc2C1	2%	0	5	-5%	.	-28%
COc1ccc(CCN2C(=O)CCC2(C)c2nnnn2-c2ccc3c(c2)OCCO3)cc1OC (stereo not drawn)	.	.	.	.	3%	.
O=c1c2ccccc2sn1-c1cc(S(=O)(=O)N2CCOCC2)ccc1N1CCCC1	-2%	21	6	.	47%	?
O=C(C1CCN(S(=O)(=O)N2CCC3(CC2)OCCO3)CC1)N1CCN(Cc2ccccc2)CC1	-2%	-22	-3	51%	6%	?
Nc1ccccc1SCc1ccccc1	1%	89*	72*	28%	4%	24%
Cc1ccc(C(=O)N/N=C(\CC(C)C)c2ccccc2)cc1	-11%	71*	44*	38%	8%	75%
Cc1cc(NC(=O)c2ccccc2)ncc1NC(=O)c1ccco1	-25%	87*	18*	33%	-11%	.
O=S(=O)(Nc1c(S(=O)(=O)c2ccccc2)c2nc3ccccc3nc2n1C1CCCCC1)c1ccccc1	6%	-10	1	3.7µM*	-8%	9.3µM*
COc1ccc(CNC(=O)CS(=O)Cc2nc(-c3ccccc3C)oc2C)cc1 (stereo not drawn)	1%	-15	-4	.	-6%	10%
COc1ccc(/C=C/CN2CCCC(CO)(Cc3cccc(Cl)c3)C2)cc1 (stereo not drawn)	0%	2	-2	13µM*	-5%	12%
Fc1ccc(CNc2ncccn2)cc1	0%	20	7	18%	2%	-21%
CCCCOC(=O)Nc1nc2ccccc2s1	-1%	69*	26*	362%	-1%	98%
O=C(N/N=C/c1ccc(Br)cc1)c1ccc(F)cc1	-12%	47*	35*	?	-2%[2.32 µM]	30%
C[C@H](CO)N1C[C@H](C)[C@@H](CN(C)S(=O)(=O)c2ccccc2)Oc2c(NC(=O)NC3CCCCC3)cccc2C1=O	6%	.	.	.	-9%	.
Cc1cc(C)c2c(c1)/C(=c1/sc3n(c1=O)CN(c1ccccc1)CN=3)C(=O)N2	-2%	5	1	6%	-1%	-4%
N/C(Cc1cccs1)=N\OC(=O)COc1ccc(Br)cc1Cl	-16%	140*	33*	85%	157%	118%
CN(C)CCNc1cc(-c2ccncc2)nc2ccccc12	0%	9	-2	12µM*	0%	3.3µM*
CCC(=O)c1ccc(N2CCN(C(=O)c3ccc(F)cc3)CC2)c(F)c1	-1%	-9	0	-5%	1%	16%
C/C(=N/NC(=O)c1ccc2c(c1)OCO2)c1cccc([N+](=O)[O-])c1	-2%	37*	31*	73%	9%	?
SMILES	SARS PLP yeast	Shiga toxin inh	Cycloheximide cs	Pf growth 48h	AMA1-RON2 inh	Pf growth 96h
Cc1ccc(OCC(=O)N2CCc3ccccc3C2)cc1	-1%	22	12	-22%	-2%	i
Cc1cc(C)n(-c2ccc(C(=O)Nc3ccc(S(=O)(=O)NCc4ccco4)cc3)cc2)n1	5%	29	22*	13µM*	-19%	30%
O=C(/C=C/c1ccccc1)NCCc1ccccc1	-3%	92*	46*	-27%	-27%	24%
CC1CC(C)CN(S(=O)(=O)c2ccc3c(c2)CC(C)N3C(=O)C2CCC2)C1 (stereo not drawn)	1%	-2	1	10µM*	0%	?
Cc1cc(C)cc(N2CCN(C(=O)N3CCOCC3)CC2)c1	0%	-2	-2	-4%	-4%	6.6µM*
CSc1ccc(/C=N/N2CCN(c3ccccc3)CC2)cc1	-1%	17	-1	21%	12%	34%[5.75 µM]
C/C(=N/NS(=O)(=O)c1cc(C)ccc1C)c1ccc2c(c1)OCO2	1%	-3	-1	-1%	11%	12µM*
CCOC(=O)c1sc(NC(=O)CN(CC(C)C)CC(C)C)c(C(=O)OCC)c1C	-2%	-24	-3	2.3µM*	4%	.
O=C(NCCn1cccn1)C1CCC(=O)N(CCc2ccc(Cl)cc2)C1 (stereo not drawn)	1%	-4	-1	4%	12%	0%
Cc1ccc(C(=O)Nc2ccc(S(=O)(=O)NCc3ccco3)cc2)cc1	-1%	36*	38*	.	-6%	13%
COc1ccc(CCNC(=O)C2CCN(S(=O)(=O)c3cccc4nonc34)CC2)cc1OC	-3%	-17	1	-12%	18%	8.3µM*
Cc1ccc(S(=O)(=O)NC(C)C(=O)OCC(=O)N(C)c2ccccc2)cc1 (stereo not drawn)	0%	.	.	-9%	-3%	-26%
Cc1cccn2c(=O)c3cc(C(=O)NC4CCCC4)sc3nc12	-10%	-23	19*	?	6%	?
CCOC(=O)CCC(NC(=O)CCCCCCCC(=O)NC(CCC(=O)OCC)C(=O)OCC)C(=O)OCC (stereo not drawn)	19%	-4	1	10%	1%	1%
CC1=C(C(=O)N2CCOCC2)CC(CC(=O)NCCc2ccccn2)C(=O)N1CCCN1CCCC1=O (stereo not drawn)	.	.	.	.	5%	.
CCc1c(C)c(C#N)c2nc3ccccc3n2c1NCc1ccccn1	0%	-3	-2	?	-3%	-1%
COc1ccccc1NS(=O)(=O)c1ccc(Cl)c(NC(=O)C(C)N2C(=O)c3ccccc3C2=O)c1 (stereo not drawn)	-16%	-3	-2	12%	16%	?
O=C(NCc1cccnc1)c1ccccc1CCc1ccccc1	0%	-2	0	-7%	25%	19%[1.15 µM]
CCOC(=O)[C@H]1[C@H]2COc3ccc(Br)cc3[C@H]2N2C(=O)CN(CCc3c[nH]c4ccccc34)C(=O)[C@@]12C	.	.	.	.	0%	.
O=C(OCC(=O)N1CCC(c2ccccc2)=N1)c1ccc([N+](=O)[O-])s1	-27%	.	.	?	?	?
C=CCc1cc(C)ccc1OCCOCCC(C(=O)OCC)C(=O)OCC	-33%	10	1	-21%	83%	12µM*
COc1ccc(NS(=O)(=O)c2ccc(NC(=O)c3cnn4c(C(F)F)cc(-c5ccc(C)cc5)nc34)cc2)cc1	-2%	-15	-3	?	.	0.83µM*
